Laboratory results reported in PubChem BioAssay AID1053122 (Broad Institute, 2014).
Entries with a potency or affinity are not part of this list. The source made the active and inactive calls.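 How the source made its calls: active means CTGF level falls with dose and the fitted half-maximal dose is at most twice the top valid dose; inconclusive means flat fit with 30 to 70% drop, or a poor fit; inactive means the rest.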

Assay: YAP1 pathway inhibition via CTGF transcript levels, dose response, cell-based, DLD1 colon cancer, RT-qPCR, cherry-pick (AID 1053122)
Details: DLD1 CTGF mRNA (YAP1 pathway), 24 h; series mostly up to 26 µM; CTGF expression fold change (lower = inhibition): at the top concentration

CTGF expression fold change (lower = inhibition), inactive:
CN1CCN(C(=O)C[C@@H]2CC[C@H]3[C@@H](COc4ccc(NC(=O)C5CCOCC5)cc4C(=O)N3C)O2)CC1 0.869 unspecified, Cc1ccc(S(=O)(=O)Nc2ccc3c(c2)CC(=O)N([C@H](C)CO)C[C@@H](C)[C@@H](CN(C)S(=O)(=O)c2ccccc2)O3)cc1 0.942 unspecified, COc1ccc2c3c(n(C)c2c1)[C@@H](CO)N(Cc1ccncc1)CC31CN(C(=O)Nc2cccc(F)c2)C1 0.843 unspecified, Cc1ccc(S(=O)(=O)N[C@H]2C=C[C@H](CC(=O)NCc3ccc(Cl)c(Cl)c3)O[C@H]2CO)cc1 1.01 unspecified, O=C(Nc1ccc2c(c1)[C@H]1C[C@@H](CC(=O)N3CCc4ccccc4C3)O[C@H](CO)[C@H]1O2)c1ccc2c(c1)OCO2 0.506 unspecified, O=C(Nc1cccc(F)c1)N1CCCCN2[C@H](C1)[C@H](c1ccc(C#Cc3cccnc3)cc1)[C@@H]2CO 0.636 unspecified, C[C@@H]1CN([C@@H](C)CO)C(=O)c2cccc(NC(=O)c3nc4ccccc4s3)c2O[C@H]1CN(C)C(=O)Nc1ccc2c(c1)OCO2 0.667 unspecified, CN1C(=O)c2cc(NS(=O)(=O)c3ccccc3F)ccc2OC[C@@H]2O[C@@H](CC(=O)NC3Cc4ccccc4C3)CC[C@@H]21 1.2 unspecified, CCNC(=O)c1cc2c(c(-c3cccc(-c4ccccc4F)c3)n1)[C@@H](CCO)N(C(=O)CC1CC1)C2 0.698 unspecified, C[C@@H]1CN([C@H](C)CO)C(=O)c2ccccc2-c2ccccc2CO[C@@H]1CN(C)Cc1ccc2c(c1)OCCN2C 0.751 unspecified, COc1cccc(C#Cc2ccc3c(c2)O[C@@H](CN(C)C(=O)CN2CCOCC2)[C@@H](C)CN([C@@H](C)CO)S3(=O)=O)c1 1.13 unspecified, C[C@@H]1CN([C@@H](C)CO)C(=O)c2cc(NC(=O)Nc3ccccc3)ccc2O[C@@H](C)CCCCO[C@@H]1CN(C)C(=O)Nc1ccccc1 0.865 unspecified, C[C@H]1CN([C@@H](C)CO)C(=O)c2cccc(NC(=O)c3ccc(-c4nccs4)cc3)c2O[C@@H]1CN(C)C(=O)Nc1ccc(C(F)(F)F)cc1 0.515 unspecified, COc1ccccc1C(=O)Nc1ccc2c(c1)C(=O)N(C)C[C@H](OC)[C@@H](C)CN(C(C)=O)[C@@H](C)CO2 0.589 unspecified, C/C=C/c1cccc(-c2nc(C(=O)Nc3nccs3)cc3c2[C@@H](CCO)N(C(=O)NC(C)C)C3)c1 0.85 unspecified, Cc1ccccc1-c1ccc([C@H]2[C@@H](CO)N3CCCCN(S(=O)(=O)Cc4ccccc4)C[C@@H]23)cc1 0.556 unspecified, O=C(Nc1ccc2c(c1)[C@H]1C[C@@H](CC(=O)N3CCc4ccccc4C3)O[C@@H](CO)[C@H]1O2)c1ccc2c(c1)OCO2 0.505 unspecified, C[C@@H]1CN([C@@H](C)CO)C(=O)c2ccccc2-c2ccccc2CO[C@@H]1CN(C)S(=O)(=O)c1cn(C)cn1 0.921 unspecified, C[C@@H]1CN([C@@H](C)CO)C(=O)Cc2cc(NC(=O)C3CCCCC3)ccc2O[C@@H]1CN(C)Cc1ccc(Cl)c(Cl)c1 0.922 unspecified [at 23.5 µM], COc1ccc(CN(C)C[C@H]2Oc3ccc(NC(=O)Nc4ccc5c(c4)OCO5)cc3CC(=O)N([C@@H](C)CO)C[C@H]2C)cc1 0.724 unspecified, O=C([C@H]1[C@H](CO)[C@H]2Cn3c(ccc(-c4ccc(F)cc4)c3=O)[C@H]2N1Cc1cocn1)N1CCCCC1 1.02 unspecified, COc1ccccc1C#Cc1ccc([C@H]2[C@H](CO)N3CCCCN(C(=O)C4CCC4)C[C@@H]23)cc1 0.394 unspecified, O=C(Nc1ccccc1)[C@@H]1[C@@H](CO)[C@@H]2Cn3c(cccc3=O)[C@H]1N2C(=O)c1ccc(F)cc1 1.04 unspecified, C[C@H](O)C#Cc1ccc([C@H]2[C@@H](CO)N3CCCCN(C(=O)c4ccc5c(c4)OCO5)C[C@@H]23)cc1 0.846 unspecified [at 23.5 µM], CC(C)NC(=O)N[C@@H]1CC[C@H](CC(=O)NCCCN(C)C)O[C@@H]1CO 1.05 unspecified, CN(C)C(=O)c1ccc(-c2cccc(-c3nc(C(=O)NCc4ccccc4)cc4c3[C@@H](CCO)N([S@](=O)C(C)(C)C)C4)c2)cc1 1.62 unspecified, CC(C)(C)[S@@](=O)N1Cc2cc(C(=O)NCC(F)(F)F)nc(-c3cccc(-c4cccc(F)c4)c3)c2[C@H]1CCO 0.913 unspecified, COc1ccc(NC(=O)N(C)C[C@H]2Oc3c(NC(=O)CCCCCC(=O)Nc4ccccc4N)cccc3C(=O)N([C@H](C)CO)C[C@@H]2C)cc1 0.828 unspecified [at 23.5 µM], CCCC#Cc1ccc([C@@H]2[C@@H](C#N)N(C(=O)CN3CCOCC3)[C@H]2CO)cc1 1.05 unspecified [at 23.5 µM]
